“And” between values parts separate entries of the source, which are not always exact repeats. Identical values can stand only once. The panel holds about 83,000 compounds, 20% with a hit somewhere; the sample as a whole holds those more often.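 Plates (96-well) were seeded with cells, treated with compound at one concentration, and incubated for 48 hours before percent growth was determined.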 The source made the active and inactive calls. How the source made its calls: active means growth percent below 10; inactive means the rest.
How the values were obtained:
Test in all cases: NCI-60 one-dose screen, 48 h (100 = growth as untreated, 0 = no growth, -100 = all killed)
Conditions in all cases: 10 µM unless noted
DU-145 prostate = test system: DU-145 prostate
K-562 leukemia = test system: K-562 leukemia
MALME-3M melanoma = test system: MALME-3M melanoma
MDA-MB-231 breast = test system: MDA-MB-231 breast
RXF 393 renal = test system: RXF 393 renal
SF-268 CNS = test system: SF-268 CNS
SF-295 CNS = test system: SF-295 CNS
SF-539 CNS = test system: SF-539 CNS
UACC-257 melanoma = test system: UACC-257 melanoma
M14 melanoma = test system: M14 melanoma

With `CN(C)c1ccc(/C=C(\C#N)c2ccccc2)cc1` the growth (DU-145 prostate) was 15.7% (inactive) and 38.1% (inactive), the growth (K-562 leukemia) was 11.3% (inactive) and 14% (inactive) and 23.9% (inactive) and the growth (MALME-3M melanoma) was 53.7% (inactive) and 51.2% (inactive) and 57.3% (inactive). For the same compound, the growth (MDA-MB-231 breast) was 55.7% (inactive) and 50.3% (inactive) and 48.9% (inactive), the growth (RXF 393 renal) was -6.38% (active) and -3.64% (active) and the growth (SF-268 CNS) was 43.5% (inactive) and 61.1% (inactive) and 56% (inactive). The growth (SF-295 CNS) was -18.9% (active) and 23.5% (inactive) and 17% (inactive), the growth (SF-539 CNS) was -2.9% (active) and -3.11% (active) and -13.1% (active) and the growth (UACC-257 melanoma) was 20.1% (inactive) and 66.6% (inactive) and 56.6% (inactive). For the same compound, the growth (M14 melanoma) was 19.1% (inactive) and 30.2% (inactive) and 24% (inactive).

With `c1ccc2cc(C[n+]3ccn(Cc4ccc5ccccc5n4)c3)ccc2c1` the growth (DU-145 prostate) was 21.9% (inactive) and 64.5% (inactive), the growth (K-562 leukemia) was 14.5% (inactive) and 21.2% (inactive) and the growth (MALME-3M melanoma) was -27.2% (active) and 22.9% (inactive). The growth (MDA-MB-231 breast) was -2.02% (active) and 23.4% (inactive), the growth (RXF 393 renal) was 23.5% (inactive) and 45.4% (inactive) and the growth (SF-268 CNS) was 11.9% (inactive) and 41.2% (inactive). For the same compound, the growth (SF-295 CNS) was 19.7% (inactive) and 60% (inactive), the growth (SF-539 CNS) was 13.8% (inactive) and 29.3% (inactive) and the growth (UACC-257 melanoma) was -25.3% (active) and -8.7% (active). For the same compound, the growth (M14 melanoma) was 9.07% (active) and 35.4% (inactive).

With `Fc1ccccc1Nc1n[nH]c(=S)s1` the growth (DU-145 prostate) was 110% (inactive), the growth (K-562 leukemia) was 107% (inactive) and the growth (MALME-3M melanoma) was 127% (inactive). The growth (MDA-MB-231 breast) was 109% (inactive), the growth (RXF 393 renal) was 116% (inactive) and the growth (SF-268 CNS) was 91.5% (inactive). The growth (SF-295 CNS) was 126% (inactive), the growth (SF-539 CNS) was 105% (inactive) and the growth (UACC-257 melanoma) was 103% (inactive). For the same compound, the growth (M14 melanoma) was 109% (inactive).

For `CCOc1ccc2c(S(=O)(=O)O)cccc2c1[N+](=O)[O-]`, the growth (DU-145 prostate) was 104% (inactive) and 116% (inactive), the growth (K-562 leukemia) was 101% (inactive) and 88.4% (inactive) and the growth (MALME-3M melanoma) was 106% (inactive) and 101% (inactive). The growth (MDA-MB-231 breast) was 106% (inactive) and 110% (inactive), the growth (RXF 393 renal) was 114% (inactive) and 100% (inactive) and the growth (SF-268 CNS) was 99.1% (inactive) and 96.2% (inactive). For the same compound, the growth (SF-295 CNS) was 104% (inactive) and 107% (inactive), the growth (SF-539 CNS) was 102% (inactive) and 107% (inactive) and the growth (UACC-257 melanoma) was 114% (inactive) and 100% (inactive). For the same compound, the growth (M14 melanoma) was 108% (inactive) and 99.6% (inactive).

For `COc1ccccc1/C=N\N=C(N/N=C/c1ccccc1OC)N/N=C/c1ccccc1OC`, the growth (DU-145 prostate) was 71.5% (inactive) and 53.4% (inactive), the growth (K-562 leukemia) was 34.1% (inactive) and 11.4% (inactive) and the growth (MALME-3M melanoma) was 52.1% (inactive). The growth (MDA-MB-231 breast) was 73.8% (inactive) and 51.3% (inactive), the growth (RXF 393 renal) was 94.5% (inactive) and 60.1% (inactive) and the growth (SF-268 CNS) was 63.6% (inactive) and 25.6% (inactive). For the same compound, the growth (SF-295 CNS) was 52.1% (inactive), the growth (SF-539 CNS) was 83.7% (inactive) and 42.1% (inactive) and the growth (UACC-257 melanoma) was 90.9% (inactive) and 31% (inactive). The growth (M14 melanoma) was 59.9% (inactive) and 26.6% (inactive).

In the case of `O=[N+]([O-])c1ccc(/C=N\NC(=S)Nc2ccc(F)cc2)cc1`, the growth (DU-145 prostate) is reported as 102% (inactive) and 87.1% (inactive), the growth (K-562 leukemia) is reported as 104% (inactive) and the growth (MALME-3M melanoma) is reported as 92.6% (inactive). For the same compound, the growth (MDA-MB-231 breast) was 77.5% (inactive) and 77.6% (inactive), the growth (RXF 393 renal) was 98% (inactive) and 105% (inactive) and the growth (SF-268 CNS) was 102% (inactive) and 99.8% (inactive). The growth (SF-295 CNS) was 102% (inactive), the growth (SF-539 CNS) was 102% (inactive) and 58.6% (inactive) and the growth (UACC-257 melanoma) was 91.4% (inactive) and 104% (inactive). The growth (M14 melanoma) was 113% (inactive) and 96.8% (inactive).

In the case of `O=C(CN1CCN(c2cc3c(cc2F)c(=O)c(C(=O)O)cn3C2CC2)CC1)Nc1ccc(Cl)cc1`, the growth (DU-145 prostate) is reported as 99.1% (inactive) and 103% (inactive), the growth (K-562 leukemia) is reported as 68.1% (inactive) and 67.9% (inactive) and the growth (MALME-3M melanoma) is reported as 91.8% (inactive) and 91.1% (inactive). The growth (MDA-MB-231 breast) was 60.2% (inactive) and 70.1% (inactive), the growth (RXF 393 renal) was 74.7% (inactive) and 84.3% (inactive) and the growth (SF-268 CNS) was 91.2% (inactive) and 92.5% (inactive). For the same compound, the growth (SF-295 CNS) was 87.9% (inactive) and 96.6% (inactive), the growth (SF-539 CNS) was 86.9% (inactive) and 85.6% (inactive) and the growth (UACC-257 melanoma) was 57% (inactive) and 88.4% (inactive). The growth (M14 melanoma) was 81.8% (inactive) and 92% (inactive).

For `CCOc1ccc2cc(-c3nn(CC4CCNCC4)c4ncnc(N)c34)ccc2c1`, the growth (DU-145 prostate) was 108% (inactive) and 57.5% (inactive), the growth (K-562 leukemia) was 59.3% (inactive) and -8.9% (active) and the growth (MALME-3M melanoma) was 73.7% (inactive) and -54.7% (active). The growth (MDA-MB-231 breast) was 86.5% (inactive) and 15.6% (inactive), the growth (RXF 393 renal) was 55.4% (inactive) and 18% (inactive) and the growth (SF-268 CNS) was 80.6% (inactive) and 41.1% (inactive). The growth (SF-295 CNS) was 108% (inactive) and 74.5% (inactive), the growth (SF-539 CNS) was 77.4% (inactive) and 40.2% (inactive) and the growth (UACC-257 melanoma) was -52.9% (active). The growth (M14 melanoma) was 91.5% (inactive) and -42.6% (active).

In the case of `Cc1nn(-c2ccc(Cl)cc2)c2ncnc(N/N=C/c3ccccc3O)c12`, the growth (DU-145 prostate) is reported as 19.1% (inactive) and 21% (inactive), the growth (K-562 leukemia) is reported as 18.5% (inactive) and 14.7% (inactive) and the growth (MALME-3M melanoma) is reported as 48.7% (inactive) and 0.643% (active). For the same compound, the growth (MDA-MB-231 breast) was 32.6% (inactive) and 32.4% (inactive), the growth (RXF 393 renal) was 25.7% (inactive) and 14.5% (inactive) and the growth (SF-268 CNS) was 9.67% (active) and 7.69% (active). The growth (SF-295 CNS) was 24.5% (inactive) and 10% (inactive), the growth (SF-539 CNS) was 14% (inactive) and 4.62% (active) and the growth (UACC-257 melanoma) was -3.7% (active) and 9.92% (active). For the same compound, the growth (M14 melanoma) was 0.303% (active).

For `O=Nc1ccc(O)cc1`, the growth (DU-145 prostate) was 97.1% (inactive) and 114% (inactive), the growth (K-562 leukemia) was 109% (inactive) and 98.1% (inactive) and the growth (MALME-3M melanoma) was 107% (inactive) and 135% (inactive). The growth (MDA-MB-231 breast) was 84.9% (inactive) and 68.5% (inactive), the growth (RXF 393 renal) was 99.3% (inactive) and 112% (inactive) and the growth (SF-268 CNS) was 88.7% (inactive) and 93.4% (inactive). For the same compound, the growth (SF-295 CNS) was 99.5% (inactive) and 105% (inactive), the growth (SF-539 CNS) was 90.2% (inactive) and 91.5% (inactive) and the growth (UACC-257 melanoma) was 108% (inactive) and 96.8% (inactive). For the same compound, the growth (M14 melanoma) was 97.8% (inactive) and 102% (inactive).

In the case of `CCC(C)C1(C2CCCC2)NC(=O)NC1=O` (stereo not given), the growth (DU-145 prostate) is reported as 121% (inactive), the growth (K-562 leukemia) is reported as 99.3% (inactive) and the growth (MALME-3M melanoma) is reported as 114% (inactive). For the same compound, the growth (MDA-MB-231 breast) was 101% (inactive) and 94.3% (inactive), the growth (RXF 393 renal) was 106% (inactive) and 127% (inactive) and the growth (SF-268 CNS) was 103% (inactive) and 107% (inactive). For the same compound, the growth (SF-295 CNS) was 117% (inactive) and 93.9% (inactive), the growth (SF-539 CNS) was 104% (inactive) and 96.6% (inactive) and the growth (UACC-257 melanoma) was 94.9% (inactive) and 101% (inactive). For the same compound, the growth (M14 melanoma) was 98.4% (inactive) and 106% (inactive).

For `CCN(CC)CCCC(CNc1ccnc2cc(Cl)ccc12)c1ccc(Cl)cc1` (stereo not given), the growth (DU-145 prostate) was 34.5% (inactive) and 29.6% (inactive), the growth (K-562 leukemia) was -69% (active) and -71% (active) and the growth (MALME-3M melanoma) was -91.3% (active) and -77.4% (active). For the same compound, the growth (MDA-MB-231 breast) was -58.2% (active) and 38.7% (inactive), the growth (RXF 393 renal) was -64.7% (active) and 22.7% (inactive) and the growth (SF-268 CNS) was -19.4% (active) and -34.3% (active). The growth (SF-295 CNS) was -69.7% (active) and -71.8% (active), the growth (SF-539 CNS) was -87.6% (active) and -92.2% (active) and the growth (UACC-257 melanoma) was -67.8% (active) and -86.2% (active). For the same compound, the growth (M14 melanoma) was -84.7% (active) and -71.4% (active).

With `C/C(=N\NC(=O)c1ccncc1)c1ccccc1O` the growth (DU-145 prostate) was 40.8% (inactive) and 45.2% (inactive), the growth (K-562 leukemia) was 35.6% (inactive) and 35.4% (inactive) and the growth (MALME-3M melanoma) was 65.6% (inactive) and 53.4% (inactive). For the same compound, the growth (MDA-MB-231 breast) was 34.9% (inactive) and 36.2% (inactive), the growth (RXF 393 renal) was 63.6% (inactive) and 75.4% (inactive) and the growth (SF-268 CNS) was 37.1% (inactive) and 40.5% (inactive). The growth (SF-295 CNS) was 40.2% (inactive) and 39.3% (inactive), the growth (SF-539 CNS) was 52.9% (inactive) and 30.2% (inactive) and the growth (UACC-257 melanoma) was 43.9% (inactive) and 25.1% (inactive). The growth (M14 melanoma) was 27.5% (inactive) and 33.5% (inactive).

For `Cc1ncsc1CCO`, the growth (DU-145 prostate) was 112% (inactive) and 105% (inactive), the growth (K-562 leukemia) was 103% (inactive) and 108% (inactive) and the growth (MALME-3M melanoma) was 118% (inactive) and 86.2% (inactive). For the same compound, the growth (MDA-MB-231 breast) was 103% (inactive) and 105% (inactive), the growth (RXF 393 renal) was 99% (inactive) and 133% (inactive) and the growth (SF-268 CNS) was 101% (inactive) and 94.3% (inactive). For the same compound, the growth (SF-295 CNS) was 101% (inactive) and 100% (inactive), the growth (SF-539 CNS) was 111% (inactive) and 99.6% (inactive) and the growth (UACC-257 melanoma) was 106% (inactive) and 92.9% (inactive). For the same compound, the growth (M14 melanoma) was 107% (inactive) and 95.3% (inactive).

Source: PubChem BioAssay (NCI)
